The record followed here is PubChem BioAssay (Tox21).

Inconclusive results are not listed. A call without a number means that no potency is given here. Active and inactive are the calls of the source. The call rests on the fitted dose curve; in most records, active means well fitted activation curve with a large enough effect in the repeat runs; inconclusive means weak or mixed curves; inactive means flat fitted curve, though single readings scatter.

A short description of the assay: A CellTox Green Cytotoxicity Assay to monitor cytotoxicity in HepG2 cells - 16 hour (AID 1224876). Further: nearly all actives have a fitted effect of over 45% in size. Particulars: CellTox Green fluorescence; series mostly up to 76.8 µM. The source says: National Center for Advancing Translational Sciences [NCATS]
NIH Chemical Genomics Center [NCGC]
U.S. Environmental Protection Agency [EPA]
National Institutes of Environmental Health Sciences [NIEHS]
National Toxicology Program [NTP]
Cell-based models are critical for drug discovery. Determining the natural cytotoxic effects resulting from test compounds is an essential research activity. A CellTox Green Cytotoxicity Assay to monitor cytotoxicity in real time of continues cell culture during 40 hours of the compound treatment was used to screen Tox21 10K library compounds in HepG2 cells. CellTox Green Cytotoxicity Assay is a nonlytic, homogeneous, biofluorescent method to measure cytotoxicity in cell culture after experimental manipulation. The assay system uses a proprietary asymmetric cyanine dye that is excluded from viable cells but preferentially stains the dead cell's DNA. […] Viable cells produce no appreciable increases in fluorescence. Therefore, the fluorescence signal produced by the binding interaction with dead cell DNA is proportional to cytotoxicity.
The mixture of HepG2 cell suspension and reagents were dispensed at 600cells/6 ul/well in 1536-well tissue culture treated black solid bottom plates using a Multidrop dispenser. After the assay plates were incubated at a 37 C/5% CO2 incubator for 5 hours, 23 nL of compounds dissolved in DMSO, positive and negative controls was transferred to the assay plate by a pintool work station. The plates were incubated at 37 C for 40 hours. The fluorescence intensity were measured at 0h, 8h, 16h, 24h, 32h and 40h time points using ViewLux plate reader during compound treatment.
On to `CCCc1c2oc(C(=O)O)cc(=O)c2cc2c(=O)cc(C(=O)O)n(CC)c12`, for which the Potency result was “inactive”.
In the case of `CC1=C(CC(=O)O)c2cc(F)ccc2/C1=C\c1ccc(S(C)(=O)=O)cc1`, the Potency result was “inactive”.
With `COc1ccc2nc(NC(=O)Nc3ccccc3)sc2c1`, the Potency entry was “inactive”.
The same measure for `CC(C)CC(=O)OCc1ccccc1`: “inactive”; for `O=C(O[C@@H](C(=O)O)[C@@H](OC(=O)c1ccccc1)C(=O)O)c1ccccc1`: “inactive”.
The same measure for `Cc1c(C(=O)NCCO)[n+](=O)c2ccccc2n1[O-]`: “inactive”.
Consider `CC1CN(c2ccccc2)NC1=O` (stereo not given), for which the Potency result is “inactive”.
As for `CC(C)(CO)[C@@H](O)C(=O)NCCC(=O)O`, the Potency entry is “inactive”.
As for `CCCCCCCCCC/C=C/C#N`, the entry is “inactive”.
As for `CCc1nnc(NS(=O)(=O)c2ccc(N)cc2)s1`, the entry is “inactive”; as for `CCCNC(C)(C)COC(=O)c1ccccc1`, “inactive”; as for `CN(C)CC[C@@H](c1ccc(Cl)cc1)c1ccccn1`, “inactive”.
The same measure for `CNCCC(Oc1ccccc1OC)c1ccccc1` (stereo not given): “inactive”; for `CC(=O)Oc1cc(C(C)C)c(OCCN(C)C)cc1C`: “inactive”.
On to `Cc1c[nH]c(=S)[nH]c1=O`, for which the Potency entry was “inactive”.
As for `COC(=O)/C=C(/C)N`, the entry is “inactive”; as for `Cc1c(N)cccc1N`, “inactive”; as for `COc1cc(N)c(Cl)cc1C(=O)NC1CCN(Cc2ccccc2)CC1`, “inactive”.
The same measure for `C=CCc1cc(OC)c(O)c(C(=O)NCCO)c1`: “inactive”.
Take `CC(Oc1c(Cl)cccc1Cl)C1=NCCN1` (stereo not given): the Potency result is “inactive”.
As for `OCc1ccccc1O`, the entry is “inactive”; as for `CCCCCCn1c(=O)c2c(ncn2C)n(C)c1=O`, “inactive”; as for `CS(=O)(=O)c1ccc([C@@H](O)[C@@H](CF)NC(=O)C(Cl)Cl)cc1`, “inactive”.
As for `FC(F)(F)c1ccccc1`, the entry is “inactive”; as for `ClC(Cl)Cl`, “inactive”.
As for `CCOc1ccccc1N`, the Potency result was “inactive”.
As for `CCOC(=O)C(Br)c1ccccc1` (stereo not given), the entry is “inactive”; as for `CCOc1ccc(NS(=O)(=O)c2ccc(N)cc2)nn1`, “inactive”; as for `CN1CCN(C2=Nc3ccccc3Oc3ccc(Cl)cc32)CC1`, “inactive”.
On to `CC(C)S`, for which the Potency entry is “inactive”.
As for `C=Cc1ccccc1`, the entry is “inactive”; as for `CC(C)OC(C)C`, “inactive”.
In the case of `O=C(O)[C@@H]1CSCN1`, the Potency entry is “inactive”.
Regarding `CC(C)NC[C@@H](O)COc1cccc2ccccc12`, the Potency entry was “inactive”.
For the molecule `CCN(CC)CC1CCCCN1CC(=O)N1c2ccccc2C(=O)Nc2cccnc21` (stereo not given), the Potency result was “inactive”.
The same measure for `CCN(CCCc1ccccc1)CCCc1ccccc1`: “inactive”; for `O=C(Cl)c1cccc([N+](=O)[O-])c1`: “inactive”.
As for `CCCC(CCC)(C(=O)OCC)C(=O)OCC`, the entry is “inactive”.
As for `CCN(O)CC`, the entry is “inactive”; as for `C[C@@H](N)C(=O)O`, “inactive”.
